Results with a measured potency or affinity are listed apart. Activity calls are given as the source filed them. No rule for the calls is given here.
Assay: A549 cell cytotoxicity, dose response, cytotoxicity control, plate reader, cherry-pick, antagonist series (AID 743412)
Details: series mostly up to 26 µM

Structure (SMILES)	outcome
CCCOc1ccc2cc(-c3ccccn3)c(=O)oc2c1	inactive
CCc1ccn2cc(-c3cc(-c4ccccc4)no3)nc2c1	inactive
c1ccc(COc2ccc(OCCCN3CCCC3)cc2)cc1	inactive
CC(=O)N1CCCC(c2cc(C(=O)Nc3ccccc3)no2)C1 (stereo not given)	inactive
COc1ccc2nc(-c3ccc(F)cc3)sc2c1	inactive
COc1ccc(-c2[nH]ncc2-c2ccc3c(c2)OCCO3)c(O)c1	inactive
O=C1OCCC1Sc1nnc(-c2ccc(Cl)cc2Cl)o1 (stereo not given)	inactive
COc1ccc(-n2nnnc2-c2nc3ccccc3s2)cc1	inactive
O=C(O)c1ccc(N/N=C/c2c[nH]c3ccccc23)cc1	inactive
Cc1csc(NC(=O)c2cnc3ccccc3n2)n1	inactive
O=C(Nc1ccccc1)c1cn2ccccc2n1	inactive
O=C(NC1(Cc2ccccc2)CCN(Cc2ccc(-c3ccccc3)cc2)C1=O)c1ccccc1 (stereo not given)	inactive
O=C(O)c1ccc(N/N=C/c2ccc3ncccc3c2)cc1	inactive
CCC(=O)Nc1cc2nn(-c3ccc(OC)cc3)nc2cc1C	inactive
COC(=O)c1ccc2nc(-c3cccc(N)c3)cn2c1	inactive
Cc1ccc(-c2cc(C(=O)N(C)Cc3cnn(C)c3C)c3cc(Br)ccc3n2)cc1	inactive
COCCn1c(C)cc(C(=O)CSc2nc3ccccc3s2)c1C	inactive
Cc1ccc(-c2nc(-c3ccncc3)no2)c(Cl)c1	inactive
COc1cccc(-c2cc(C(=O)Nc3cccc(O)c3)no2)c1	inactive
C[C@@H]1CN([C@H](C)CO)C(=O)CCCn2nncc2CO[C@H]1CN(C)C(=O)Nc1cccc2ccccc12	inactive

Reference: PubChem BioAssay
